Here are results for 31 compounds from PubChem BioAssay (Tox21).

Values without a mark were called inactive. Records with an inconclusive call do not appear. The source made the active and inactive calls. Unless noted, calls come from the whole dose curve; as a rule, active = well fitted curve in the direction sought with a large enough effect in the repeat runs; inconclusive = weak or mixed curves; inactive = no such curve, though single readings can be large; an effect the other way counts as inactive or inconclusive.

The target of experiment [1] is Progesterone receptor (Homo sapiens) (UniProt P06401). As to the kind of experiment: qHTS assay to identify small molecule agonists of the progesterone receptor (PR) signaling pathway (AID 1346784; calls by dose curve; note: nearly all actives have a fitted effect of over 30% in size). The procedure, abridged: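 The screen uses PR-UAS-bla HEK 293T cells in charcoal-stripped serum (2%). Compounds are applied for 16 hr at 37C after a 6 hr pre-incubation, and reporter activity is detected with a FRET beta-lactamase substrate after 2 hr at room temperature.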
Progesterone receptor (Homo sapiens), sequence (P06401 whole entry, looked up): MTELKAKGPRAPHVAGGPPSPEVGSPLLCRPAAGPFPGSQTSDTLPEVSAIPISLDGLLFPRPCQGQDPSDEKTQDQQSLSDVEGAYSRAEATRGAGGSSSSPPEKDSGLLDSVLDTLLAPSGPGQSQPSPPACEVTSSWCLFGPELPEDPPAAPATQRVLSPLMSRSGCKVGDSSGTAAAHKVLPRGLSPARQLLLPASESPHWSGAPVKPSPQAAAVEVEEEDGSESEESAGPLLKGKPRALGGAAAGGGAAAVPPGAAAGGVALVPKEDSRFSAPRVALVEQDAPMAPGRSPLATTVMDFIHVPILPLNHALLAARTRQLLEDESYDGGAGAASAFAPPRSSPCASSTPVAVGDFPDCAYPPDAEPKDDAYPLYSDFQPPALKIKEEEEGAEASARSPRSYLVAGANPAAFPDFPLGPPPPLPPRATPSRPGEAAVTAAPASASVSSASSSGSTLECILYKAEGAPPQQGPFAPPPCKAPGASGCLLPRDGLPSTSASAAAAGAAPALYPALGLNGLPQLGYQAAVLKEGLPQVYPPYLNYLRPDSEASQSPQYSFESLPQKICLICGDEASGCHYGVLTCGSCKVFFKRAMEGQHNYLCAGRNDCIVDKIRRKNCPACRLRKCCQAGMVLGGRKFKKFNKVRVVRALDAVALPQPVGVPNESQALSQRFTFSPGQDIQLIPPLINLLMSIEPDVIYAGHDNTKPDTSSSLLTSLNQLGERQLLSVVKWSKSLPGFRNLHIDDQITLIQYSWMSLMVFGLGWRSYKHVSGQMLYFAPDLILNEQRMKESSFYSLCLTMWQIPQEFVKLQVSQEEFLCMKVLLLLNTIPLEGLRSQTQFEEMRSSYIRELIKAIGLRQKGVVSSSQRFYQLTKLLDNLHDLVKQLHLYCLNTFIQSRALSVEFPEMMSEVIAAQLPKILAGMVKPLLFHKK

The nature of experiment [2]: qHTS assay to identify small molecule antagonists of the TGF-beta/Smad signaling pathway - cell viability counter screen (AID 1346824). Note: nearly all actives have a fitted effect of over 50% in size. In short, it runs like this:
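Cytotoxicity counter-screen run in the same wells as the beta-lactamase Smad reporter read: CellTiter-Glo luminescence after 30 min at room temperature. HEK 293T SBE-bla cells had 5 hr compound exposure at 37 C with TGF-beta1 (0.25 ng/mL stock).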

Experiment [3] is described as follows: qHTS assay to identify small molecule agonists of the TGF-beta/Smad signaling pathway (AID 1346859; active = well fitted activation curve with a large enough effect in the signal ratio in the repeat runs, not every such curve was filed as active; the % refers to the signal ratio; note: series mostly up to about 77 µM). In short, it runs like this: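 Dual-wavelength fluorescence (460/530 nm emission) quantified beta-lactamase expression under the Smad binding element in HEK 293T cells following 5 hr compound treatment at 37 C.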
Experiment [4] in a line: Human pregnane X receptor (PXR) small molecule agonists, qHTS cell viability counter screen (AID 1346977). Note: nearly all actives have a fitted effect of over 50% in size. The procedure, abridged: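 HepG2 cells stably carrying the PXR-Luc reporter are cultured with 5% charcoal-stripped FBS and treated with compounds for 24hr. CellTiter-Fluor is added at 23hr and fluorescence is read after 1hr.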
Experiment [5] can be described thus: qHTS assay to identify small molecule antagonists of the progesterone receptor (PR) signaling pathway - cell viability counter screen (AID 1346798). For activity change, negative = cytotoxicity: series mostly up to about 92 µM. Note: nearly all actives have a fitted effect of over 50% in size. Note: potency is the fitted concentration of half-maximal effect. In short, it runs like this:
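Viability was determined by ATP-based luminescence (CellTiter-Glo) in PR-UAS-bla HEK293T cells cultured in 2% charcoal-stripped serum and incubated 16 hr with compounds under R5020 stimulation.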

For experiment [6], the target named is Thyrotropin-releasing hormone receptor (Homo sapiens) (UniProt P34981). As to the kind of experiment: qHTS assay to identify small molecule antagonists of the thyrotropin-releasing hormone receptor (TRHR) signaling pathway (AID 1346877; active = well fitted inhibition curve with a large enough effect in the repeat runs, not every such curve was filed as active; note: series mostly up to about 51 µM). The procedure, abridged: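 TRHR-expressing HEK293 cells were seeded, cultured 18 h at 37 °C, then loaded with calcium dye for 2 h. Compounds were pre-incubated 5 min at room temperature before 1 nM TRH (final) was added, and kinetic fluorescence was recorded for 3 min.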
Thyrotropin-releasing hormone receptor (Homo sapiens), sequence (P34981 whole entry, looked up): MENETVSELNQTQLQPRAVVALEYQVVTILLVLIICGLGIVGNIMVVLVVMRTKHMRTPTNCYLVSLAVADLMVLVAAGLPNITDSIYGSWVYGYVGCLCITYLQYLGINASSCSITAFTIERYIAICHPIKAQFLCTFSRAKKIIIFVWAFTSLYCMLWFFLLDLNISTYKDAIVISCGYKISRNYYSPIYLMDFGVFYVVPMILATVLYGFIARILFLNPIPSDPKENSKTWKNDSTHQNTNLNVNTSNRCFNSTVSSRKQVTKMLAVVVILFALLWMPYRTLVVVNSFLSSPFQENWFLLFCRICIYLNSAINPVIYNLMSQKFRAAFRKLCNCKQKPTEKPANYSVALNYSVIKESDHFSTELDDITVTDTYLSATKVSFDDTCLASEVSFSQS

For experiment [7] the target is unchanged. Put plainly: qHTS assay to identify small molecule agonists of the thyrotropin-releasing hormone receptor (TRHR) signaling pathway (AID 1346891; calls by dose curve; note: series mostly up to about 58 µM). The procedure, abridged: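 Kinetic fluorescence (3 min, 1 s intervals) reported intracellular calcium after compound transfer onto TRHR-Hek293 cells pre-loaded with dye for 2 h at 37 °C.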
Experiment [8] is described as follows: qHTS assay to identify small molecule agonists of the TGF-beta/Smad signaling pathway - cell viability counter screen (AID 1346829). Note: top concentration of the series differs between compounds; nearly all actives have a fitted effect of over 45% in size. The procedure, abridged: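 Luminescence from CellTiter-Glo, read after a 30 min room-temperature incubation, gives cell viability of SBE-bla HEK 293T cells treated 5 hr with compounds at 37 C.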
A short description of experiment [9]: qHTS assay to identify small molecule agonists of the progesterone receptor (PR) signaling pathway - cell viability counter screen (AID 1346799; calls by dose curve; note: nearly all actives have a fitted effect of over 45% in size; note: potency is the fitted concentration of half-maximal effect). In short, it runs like this: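 Viability was scored by ATP luminescence (CellTiter-Glo, 30 min, room temperature) in the same wells used for the reporter readout, after 16 hr compound exposure of PR-UAS-bla HEK293T cells.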

The target in experiment [10] is Progesterone receptor (Homo sapiens) (UniProt P06401). Put plainly: qHTS assay to identify small molecule antagonists of the progesterone receptor (PR) signaling pathway (AID 1346795; active = well fitted inhibition curve with a large enough effect in the signal ratio in the repeat runs, not every such curve was filed as active; the % refers to the signal ratio; note: potency is the fitted concentration of half-maximal effect). The procedure, abridged:
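After 6 hr plating at 37C in 2% stripped-serum medium, PR-UAS-bla HEK293T cells got compounds, then 1 nM R5020. Sixteen hours later, LiveBLAzer substrate was applied for 2 hr at room temperature and fluorescence was recorded.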
% is set by controls: 0 for no effect and ±100 for the full control effect.

Turning to `ClC(Cl)Cl`, the Potency entry in experiment [1] and in [4] was “inactive” throughout. In addition, the call in experiment [2] and in experiment [3] was inactive.
Take `Cc1nc(-c2ccccn2)ncc1C(=O)Nn1cc(C)c2cc(F)ccc21`: the Potency result in experiment [1], in [7] and in experiment [4] was “inactive” each time. In addition, the Potency in experiment [5] was 30.6 µM (active). Further, the outcome in experiment [2], in experiment [3] and in experiment [6] was inactive.
With `CC(C)c1ccccc1`, the Potency result in experiment [1], in experiment [7] and in [4] was “inactive” throughout. Further, the result in [2], in [3] and in experiment [6] was inactive.
For `Nc1ccc(Oc2ccc(N)c(N)c2)cc1`, the call in [2], in experiment [8], in [3] and in experiment [6] was inactive. The Potency result in experiment [7] is “inactive”.
On to `CN(CCCN1c2ccccc2CCc2ccccc21)CC(=O)c1ccc(Cl)cc1`, for which the Potency entry in experiment [5] and in experiment [7] was “inactive” each time. Besides, the outcome in experiment [2], in [8], in experiment [3] and in [6] was inactive.
For `CCOC(=O)c1ccccc1O`, the Potency result in experiment [5] and in experiment [7] was “inactive” throughout. Besides, the result in experiment [8] and in [6] was inactive.
Regarding `O=S(=O)(O)C(F)(F)F`, the Potency entry in experiment [1], in [9], in [7] and in experiment [4] was “inactive” in each case. In addition, the result in experiment [2], in experiment [8], in [3] and in experiment [6] was inactive.
As for `CC1CN(c2ccccc2)NC1=O` (stereo unspecified), the Potency result in [5], in experiment [9], in experiment [7] and in [4] was “inactive” each time. The compound was classed as inactive in [2], in [8], in [3] and in experiment [6].
As for `CN1[C@@H]2CC[C@H]1CC(OC(=O)c1c[nH]c3ccccc13)C2` (stereo partly specified), the Potency result in experiment [5], in experiment [7] and in experiment [4] was “inactive” throughout. The compound was called inactive in experiment [2], in experiment [3] and in experiment [6].
`C1CSCCS1`: the Potency result in experiment [1] and in experiment [5] was “inactive” in each case. Also, the result in [2] and in experiment [3] was inactive.
For `Cc1cccc(C)c1NC(=O)CN1CCCCCC1`, the Potency entry in [5] is “inactive”. Further, the call in experiment [2], in experiment [8] and in experiment [3] was inactive.
Regarding `CC(C)O`, the Potency entry in experiment [1] and in [7] was “inactive” in each case. The outcome in experiment [2], in experiment [8], in experiment [3] and in [6] was inactive.
Consider `CCCCC(=O)O[C@]1(C(=O)CO)[C@H](C)C[C@H]2[C@@H]3CCC4=CC(=O)C=C[C@]4(C)[C@@]3(F)[C@@H](O)C[C@@]21C`, for which the Potency entry in experiment [10], in experiment [5] and in experiment [4] was “inactive” each time. For the same compound, the call in [2], in experiment [8] and in [3] was inactive.
With `CC1(C)O[C@@H]2C[C@H]3[C@@H]4CCC5=CC(=O)CC[C@]5(C)[C@@]4(F)[C@@H](O)C[C@]3(C)[C@]2(C(=O)CCl)O1`, the Potency entry in experiment [10], in [5] and in experiment [9] was “inactive” in each case. Further, the compound was classed as inactive in [2], in experiment [8] and in experiment [3].
On to `CC[C@H]1CC[C@H](NCc2cc3c(cc2OC)[C@H]2C[C@H]2C(=O)N3C)[C@H](c2ccccc2)N1`, for which the Potency entry in experiment [1] and in [7] was “inactive” throughout. The compound was classed as inactive in experiment [2], in experiment [8], in experiment [3] and in experiment [6].
In the case of `Nc1cccc(S(=O)(=O)O)c1`, the Potency result in experiment [1] and in [4] was “inactive” each time. The compound was called inactive in experiment [2], in experiment [8] and in experiment [3].
In the case of `CCCOc1ccc2c(c1)CC[C@@H]1[C@@H]2CC[C@]2(C)C(OC)CC[C@@H]12` (stereo partly specified), in experiment [10], the Potency is 15 µM (active). Besides, the Potency result in [5] and in [7] was “inactive” each time. The result in [2], in experiment [8], in [3] and in experiment [6] was inactive.
As to `NC/C=C/C(=O)O`, the Potency result in [10], in experiment [5], in [9], in experiment [7] and in [4] was “inactive” in each case. Further, the outcome in experiment [2], in [8], in [3] and in [6] was inactive.
As for `O=C1CCN(c2ccccc2)N1`, the Potency entry in experiment [10], in [9], in experiment [7] and in experiment [4] was “inactive” throughout. In addition, the compound was classed as inactive in experiment [2], in experiment [8], in [3] and in experiment [6].
`CC1(C)C(=O)N(Cl)C(=O)N1Br`: the Potency entry in experiment [10], in [5], in experiment [9], in experiment [7] and in [4] was “inactive” in each case. The compound was called inactive in [2], in experiment [8], in experiment [3] and in experiment [6].
With `ICCc1ccccc1`, the Potency in experiment [10], in [5] and in experiment [9] was 59.9 µM (active) throughout. For the same compound, the compound was called inactive in experiment [2], in [8], in experiment [3] and in experiment [6]. For the same compound, the Potency entry in experiment [7] and in experiment [4] was “inactive” each time.
With `OCCN(CCO)CCN(CCO)CCO`, the Potency result in [1], in [7] and in experiment [4] was “inactive” in each case. Also, the outcome in experiment [2], in [3] and in experiment [6] was inactive.
`CC(Oc1c(Cl)cccc1Cl)C1=NCCN1` (stereo unspecified): the Potency result in experiment [1], in experiment [7] and in experiment [4] was “inactive” in each case. Besides, the Potency in [5] is 29.8 µM (active). Also, the compound was classed as inactive in [2], in experiment [3] and in experiment [6].
Take `O=C(O)c1ccccc1Nc1cc(Cl)ccc1C(=O)O`: the Potency in [5] is 13 µM (active). Further, the viability change, negative = cytotoxic in [2] is 0.61% [at 15.8 µM]. Also, the activity change, negative = cytotoxicity in experiment [8] was 9.07% [at 15.8 µM]; in experiment [4], 7.26% [at 19 µM]. In addition, the figures for the activation in [3] and in experiment [7] were -1.11% [at 15.8 µM] and -0.215% [at 11.8 µM], respectively. Moreover, the activity, negative = inhibition in experiment [6] is 1.01% [at 10.5 µM].
Turning to `CCCCCCCCCC#N`, the Potency result in experiment [1] and in [7] was “inactive” each time. In addition, the compound was classed as inactive in experiment [2], in [3] and in [6].
As for `CC(C)C(=O)OCC(C)(C)C(O)C(C)C` (stereo unspecified), the Potency entry in experiment [1], in [9], in [7] and in [4] was “inactive” throughout. The compound was classed as inactive in [2], in experiment [8], in experiment [3] and in experiment [6].
`CCCCNC(=S)NCCCC`: the Potency in experiment [5] was 9.69 µM (active). Besides, the Potency entry in [9] and in experiment [7] was “inactive” each time. The compound was called inactive in [2], in experiment [8], in experiment [3] and in experiment [6].
For the compound `CC(C)(CO)[C@@H](O)C(=O)NCCC(=O)O`, the Potency entry in experiment [1], in experiment [7] and in [4] was “inactive” throughout. The call in experiment [2], in [8], in experiment [3] and in [6] was inactive.
As to `CCC(=O)O[C@]1(C(=O)SCF)[C@H](C)C[C@H]2[C@@H]3C[C@H](F)C4=CC(=O)C=C[C@]4(C)[C@@]3(F)[C@@H](O)C[C@@]21C`, the Potency entry in experiment [10], in experiment [5], in experiment [9], in experiment [7] and in experiment [4] was “inactive” in each case. In addition, the compound was called inactive in experiment [2], in experiment [3] and in experiment [6].
As for `COc1ccc2nc(NC(=O)Nc3ccccc3)sc2c1`, the Potency result in experiment [1], in experiment [5], in experiment [7] and in experiment [4] was “inactive” in each case. For the same compound, the compound was called inactive in experiment [2], in experiment [8], in [3] and in [6].
In the case of `CN(C)CCOc1ccccc1Cc1ccccc1`, the result in experiment [2], in [8], in [3] and in experiment [6] was inactive. Moreover, in experiment [7], the Potency result was “inactive”.
